Where “and” joins values, the source holds several entries; their conditions need not be identical. Equal entries are not always repeated. Calls of active or inactive are those of the source. How the source made its calls: active means hit-call score of the fitted dose curve at least 0.9, where 1 is the maximum; inactive means score below 0.9.
Assay: ATG_TCF_b_cat_CIS: Attagene CIS-FACTORIAL HepG2 Assay for human T-Cell-Factor with beta-catenin (TCF/b-cat) (AID 2282965)
Settings: HepG2 TCF/beta-catenin cis-reporter transcription, actives raise or lower the signal
Procedure: ATG_CIS is a cell-based, multiplexed-readout assay that uses HepG2, a human liver cell line, with measurements taken at 24 hours after chemical dosing in a 24-well plate.ATG_TCF_b_cat_CIS is one of 52 assay component(s) measured or calculated from the ATG_CIS assay. It is designed to make measurements of mRNA induction, a form of inducible reporter, as detected with fluorescence intensity signals by Reverse transcription polymerase chain reaction (RT-PCR) and Capillary electrophoresis technology.Data from the assay component ATG_TCF_b_cat_CIS was analyzed into 1 assay endpoint. This assay endpoint, ATG_TCF_b_cat_CIS, was analyzed with bidirectional fitting relative to DMSO as the negative control and baseline of activity. Using a type of inducible reporter, measures of mRNA for gain or loss-of-signal activity can be used to understand the reporter gene at the transcription factor-level as they relate to the gene TCF7 and TCF7L2 and LEF1 and TCF7L1. Furthermore, this assay endpoint can be referred to as a primary readout, because this assay has produced multiple assay endpoints where this one serves a reporter gene function. To generalize the intended target to other relatable targets, this assay endpoint is annotated to the dna binding intended target family, where the subfamily is HMG box protein.
Human liver HepG2 cells are transiently transfected with multiple reporter transcription units (MRTUs) in 6-well plates using FuGene 6 reagent (Roche; 3 ml FuGene/1 mg DNA). The MRTU constructs are regulated by a cis-regulating element (promoter). […] A major difference between the CIS and TRANS system is that in CIS activities of endogenous TFs are measured, whereas the TRANS assay evaluates changes in activities of exogenous, chimeric NR-Gal4 proteins. […] At the end of 24 hour incubation, total RNA was isolated using TriZol reagent (Invitrogen). The isolated RNA is then reverse-transcribed using oligo(dT) primer and Mo-MLV reverse transcriptase (Invitrogen) with DNAse I (Ambion) treatment for 30 min. The one-tenth of the produced cDNA was amplified by PCR using Taq DNA polymerase (Invitrogen) and two reporter sequence-specific primers. The PCR products were fluorescently labeled by primer extension with 6-arboxyfluorescein (6-FAM) 5'-labeled reporter sequence-specific primer (2 min at 95 C, 20 s at 68 C and 10 min at 72 C) and these products were digested with 5U of HpaI (New England Biolabs) for 2h at 37 C. The fragments were purified using Qiaquick PCR columns (Qiagen), analyzed on an ABI 3130xL genetic analyzer (Applied Biosystems) with peak positions identified by using a set of X-rhodamine (ROX)-labeled MapMarker1000 molecular weight standards (BioVentures). The raw capillary electrophoresis data was processed using Attagraph software (Attagene).

SMILES	outcome	AC50
O=[N+]([O-])c1ccc(Cl)c([N+](=O)[O-])c1	inactive	–
CCC[CH2][Sn]([CH2]CCC)([CH2]CCC)[CH2]CCC	–	15.3 µM (active)
CC(c1ccccc1)(c1ccc(O)cc1)c1ccc(O)cc1	–	16.9 µM (active)
O=[N+]([O-])c1c2ccccc2cc2ccccc12	inactive	–
c1ccc2c(c1)Oc1ccccc1O2	inactive	–
CC(C)[C@H](C(=O)OC(C#N)c1cccc(Oc2ccccc2)c1)c1ccc(OC(F)F)cc1 (stereo not given in full)	inactive	–
CCNc1nc(NCC)nc(SC)n1	inactive	–
CN(CCCC(O)c1cccnc1)N=O (stereo not given)	inactive	–
CCOP(=O)(OCC)SCCSCC	inactive	–
O=C/C(Cl)=C(/Cl)C(=O)O	–	31.9 µM (active)
CCCCC(CC)COC(=O)Cl (stereo not given)	inactive	–
C[C@H]1C(=O)O[C@@H]2CCN3CC=C(COC(=O)[C@](C)(O)[C@]1(C)O)[C@H]23	inactive	–
COc1ccc(N)cc1	inactive	–
CCCCCCCCCCCCc1cccc(S(=O)(=O)O)c1	inactive	–
Cc1cc(Cl)ccc1N	inactive	–
Cc1cccc(N=Nc2ccc(N(C)C)cc2)c1	inactive	–
O=S(=O)(c1ccc(Cl)cc1)c1cc(Cl)c(Cl)cc1Cl	inactive	–
CC(C)CC(C)(c1ccc(O)cc1)c1ccc(O)cc1	–	11.1 µM (active)
C=CCOC(F)(C(F)(F)F)C(F)(F)F	inactive	–
O=C(N[C@H]1CN2CCC1CC2)c1ccc2c(c1)OCCO2	inactive	–

SMILES	outcome	AC50
CCOC(=O)OC1=C(c2cc(C)ccc2C)C(=O)NC12CCC(OC)CC2 (stereo not given)	inactive	–
O=C=Nc1ccc(Cl)cc1	inactive	–
O=c1oc2ccccc2c(O)c1C(CC(O)c1ccc(-c2ccc(Br)cc2)cc1)c1ccccc1 (stereo not given)	–	21.1 µM (active) and 11.5 µM (active)
CC(C)(c1ccccc1)c1cc(-n2nc3ccccc3n2)c(O)c(C(C)(C)c2ccccc2)c1	inactive	–
CCOC(=O)Cc1ccccc1	inactive	–
CCOCn1c(-c2ccc(Cl)cc2)c(C#N)c(Br)c1C(F)(F)F	–	7.11 µM (active)
Cc1ccccc1OP(=O)(Oc1ccccc1)Oc1ccccc1	inactive	–
Nc1c(Oc2ccccc2)cc(O)c2c1C(=O)c1ccccc1C2=O	inactive	–
O=C(O)COc1cc(Cl)c(Cl)cc1Cl	inactive	–
Cc1ccccc1OP(=O)(Oc1ccccc1C)Oc1ccccc1C	inactive	–
CNC(=O)N(C)c1nc2ccccc2s1	inactive	–
O=C(Cl)OCCOCCOC(=O)Cl	inactive	–
CC(C)=CC1C(C(=O)OCc2cccc(Oc3ccccc3)c2)C1(C)C (stereo not given)	inactive	–
O=C(Nc1ccc(Br)cc1)c1cc(Br)cc(Br)c1O	inactive	–
O=C(CCl)NCO	inactive	–
CCC(C)(C#N)N=NC(C)(C#N)CC (stereo not given)	inactive	–
CCCCCCCCCCCCCCC(Br)C(=O)O (stereo not given)	inactive	–
CC(C)(C1CCC(O)CC1)C1CCC(O)CC1 (stereo not given)	inactive	–
O=C(Cc1ccccc1)OCCc1ccccc1	inactive	–
C=CCc1ccccc1O	inactive	–

From PubChem BioAssay (EPA / NIEHS)
